Results filed as inconclusive are left out. Entries that show only a call come without a potency. Calls of active or inactive are those of the source. Calls come from the whole dose curve; as a rule, active = well fitted cell-killing curve with a large enough effect in the repeat runs; inconclusive = weak or mixed curves, or effect the other way; inactive = no such curve, though single readings can be large or run the other way.
Experiment: qHTS assay to identify small molecule antagonists of the sonic hedgehog signaling (Shh) pathway - cell viability counter screen (AID 1259367); note: nearly all actives have a fitted effect of over 55% in size
Settings: NIH/3T3 Gli1-Luc viability, CellTiter-Fluor, 24 h; series mostly up to 92.4 µM
From the text: National Center for Advancing Translational Sciences [NCATS]
NIH Chemical Genomics Center [NCGC]
U.S. Environmental Protection Agency [EPA]
National Institutes of Environmental Health Sciences [NIEHS]
National Toxicology Program [NTP]
U.S. Food and Drug Administration [FDA]
The sonic hedgehog (Shh) pathway is essential for normal embryonic development. Dysregulation of the Shh pathway can cause severe developmental defects in organs. Therefore chemicals that interfere with the pathway are potential developmental toxicants. A cell line designated 3T3Gli1-Luc (DMB/OARSA/CFSAN/FDA, Laurel, MD), a NIH/3T3 derived clone containing stably integrated Gli1-Luc reporter is used to detect chemical interference of the Shh pathway, by changes in the expression of the firefly Luc gene under the control of the Gli1 transcriptional response element. This cell line was used to screen Tox21 libraries for identifying and prioritizing the potential developmental toxicants that interfere Shh pathway. Conditioned medium-stimulated mode was used to screen for chemicals inhibiting Shh signaling. The cytotoxicity of the compounds was tested in parallel by measuring the cell viability using CellTiter-Fluor assay system (Promega, Madison, WI) in the same wells.
Tox21 Assay Protocol Summary:
3T3 Gli1-Luc cells were dispensed at 2,000 per well in 5uL of culture medium into white solid bottom 1536-well plates (Greiner Bio-One, Monroe, NC) using a Multidrop Combi (Thermo Scientific, Waltham, MA) dispenser. The assay plates were incubated at 37 C and 5% CO2 for 4hr, and then 23nL of compounds dissolved in DMSO and positive control were transferred using a Pintool station (Wako, San Diego, CA). The compound transfer was followed by the addition of 1ul conditioned medium or assay buffer using two separate tips of Flying Reagent Dispenser (FRD, Aurora Discovery, San Diego, CA). The assay plates were incubated at 37C and 5% CO2 for 24hr. For viability read, after 23hr of compound treatment, 1uL of CellTiter-Fluor reagent (Promega Corporation, Madison, WI) was added to each well of the assay plates using Flying Reagent Dispenser (FRD, Aurora Discovery, San Diego, CA) and incubated the assay plates at 37C for 1hr. The fluorescence signal was quantified using a ViewLux plate reader (Perkin Elmer, Shelton, CT).

Row | Compound | Potency
1 | O=[N+]([O-])c1ccc(Cl)c(Cl)c1 | inactive
2 | OC[C@@H](O)[C@H]1O[C@@H]2O[C@H](C(Cl)(Cl)Cl)O[C@@H]2[C@H]1O | inactive
3 | CN(C)C(=O)C(c1ccccc1)c1ccccc1 | inactive
4 | CN(C)CCC#N | inactive
5 | O=C(O)c1cc(Oc2ccc(C(F)(F)F)cc2Cl)ccc1[N+](=O)[O-] | inactive
6 | Cc1cccc(C)c1N | inactive
7 | O=[N+]([O-])c1cc([As](=O)(O)O)ccc1O | inactive
8 | O=C(O)COc1ccccc1 | inactive
9 | CNC(=O)O/N=C/C(C)(C)SC | inactive
10 | COP(=S)(OC)Oc1ccc(SC)c(C)c1 | inactive
11 | Cc1cccc(N)c1 | inactive
12 | CN(C)C(=O)Cl | inactive
13 | CC[N+](=O)[O-] | inactive
14 | O=[N+]([O-])c1ccc(Cl)cc1 | inactive
15 | ClC(Cl)c1ccccc1 | inactive
16 | COc1nc(NC(C)C)nc(NC(C)C)n1 | inactive
17 | Nc1cc(Cl)cc(Cl)c1 | inactive
18 | C[C@]12CC[C@H](O)CC1=CC[C@@H]1[C@@H]2CC[C@]2(C)C(=O)CC[C@@H]12 | inactive
19 | CC12CC1(C)C(=O)N(c1cc(Cl)cc(Cl)c1)C2=O (stereo not given) | inactive
20 | CCSC(=O)N1CCCCCC1 | inactive

Row | Compound | Potency
21 | CCCCC(CC)C(=O)Cl (stereo not given) | inactive
22 | OCCCCO | inactive
23 | Nc1cccc(Cl)c1 | inactive
24 | Oc1c(Br)cc(Br)cc1Br | inactive
25 | OCc1ccco1 | inactive
26 | Cc1cc(O)ccc1Cl | inactive
27 | Nc1nc(N)nc(NC2CC2)n1 | inactive
28 | CNC(=O)O/N=C/C(C)(C)S(C)(=O)=O | inactive
29 | O=C(O)Cc1ccccc1 | inactive
30 | [N-]=[N+]=CC(=O)OC[C@H](N)C(=O)O | inactive
31 | CC(=O)/C=C/c1ccccc1 | inactive
32 | Sc1ccccc1 | inactive
33 | CN(C)NC(=O)CCC(=O)O | inactive
34 | C[C@H]1C(=O)O[C@@H]2CCN3CC=C(COC(=O)[C@](C)(O)[C@]1(C)O)[C@H]23 | inactive
35 | C=C(C)C(=O)OCC(CC)CCCC (stereo not given) | inactive
36 | O=P1(NCCCl)OCCCN1CCCl (stereo not given) | inactive
37 | C=CC#N | inactive
38 | NNc1ccccc1 | inactive
39 | CCOP(=S)(OCC)Oc1cc(C)nc(C(C)C)n1 | inactive
40 | O=C/C=C/c1ccccc1 | inactive

Source: PubChem BioAssay (Tox21)
